# How the values were obtained:
# U-2932 [1] = assay: growth inhibition by drug alone (1 - RLU/untreated control) (fraction); higher = stronger inhibition; settings: 177Lu-lilotomab satetraxetan 0 ug/ml
# In short: (§1)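 RIVA or U-2932 cells were left untreated or pretreated for 18 h with a radiolabelled anti-CD37 antibody conjugate (~600 MBq/mg) at 0.5 µg/ml for RIVA or 1 µg/ml for U-2932. The cells were then washed and seeded at 3,000 cells/well on plates pre-printed with the Selleck Cambridge Cancer Compound library, dosed at 10/100 nM for RIVA and 10/1,000 nM for U-2932. From day 3, RealTime-Glo luminescence was read daily after 1 h at 37°C. Growth inhibition was taken as one minus RLU over the mean of the untreated no-drug wells, of which there were 48 per plate.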
# RIVA [2] = assay: as above; settings: 177Lu-lilotomab satetraxetan 0 ug/ml
# In short: as §1
# U-2932 [3] = assay: growth inhibition by drug plus 177Lu-lilotomab satetraxetan (1 - RLU/untreated control) (fraction); higher = stronger inhibition; settings: 177Lu-lilotomab satetraxetan 1 ug/ml
# In short: as §1
# RIVA [4] = assay: as above; settings: 177Lu-lilotomab satetraxetan 0.5 ug/ml
# In short: as §1
Structure (SMILES),"growth inhibition by drug alone (U-2932 [1]; 10 nM, time (day): 3)","growth inhibition by drug alone (U-2932 [1]; 10 nM, time (day): 4)","growth inhibition by drug alone (U-2932 [1]; 10 nM, time (day): 5)","growth inhibition by drug alone (U-2932 [1]; 10 nM, time (day): 6)","growth inhibition by drug alone (U-2932 [1]; 1000 nM, time (day): 3)","growth inhibition by drug alone (U-2932 [1]; 1000 nM, time (day): 4)","growth inhibition by drug alone (U-2932 [1]; 1000 nM, time (day): 5)","growth inhibition by drug alone (U-2932 [1]; 1000 nM, time (day): 6)","growth inhibition by drug alone (RIVA [2]; 10 nM, time (day): 3)","growth inhibition by drug alone (RIVA [2]; 10 nM, time (day): 4)","growth inhibition by drug alone (RIVA [2]; 10 nM, time (day): 5)","growth inhibition by drug alone (RIVA [2]; 10 nM, time (day): 6)","growth inhibition by drug alone (RIVA [2]; 100 nM, time (day): 3)","growth inhibition by drug alone (RIVA [2]; 100 nM, time (day): 4)","growth inhibition by drug alone (RIVA [2]; 100 nM, time (day): 5)","growth inhibition by drug alone (RIVA [2]; 100 nM, time (day): 6)","growth inhibition by drug plus 177Lu-lilotomab satetraxetan (U-2932 [3]; 10 nM, time (day): 3)","growth inhibition by drug plus 177Lu-lilotomab satetraxetan (U-2932 [3]; 10 nM, time (day): 4)","growth inhibition by drug plus 177Lu-lilotomab satetraxetan (U-2932 [3]; 10 nM, time (day): 5)","growth inhibition by drug plus 177Lu-lilotomab satetraxetan (U-2932 [3]; 10 nM, time (day): 6)","growth inhibition by drug plus 177Lu-lilotomab satetraxetan (U-2932 [3]; 1000 nM, time (day): 3)","growth inhibition by drug plus 177Lu-lilotomab satetraxetan (U-2932 [3]; 1000 nM, time (day): 4)","growth inhibition by drug plus 177Lu-lilotomab satetraxetan (U-2932 [3]; 1000 nM, time (day): 5)","growth inhibition by drug plus 177Lu-lilotomab satetraxetan (U-2932 [3]; 1000 nM, time (day): 6)","growth inhibition by drug plus 177Lu-lilotomab satetraxetan (RIVA [4]; 10 nM, time (day): 3)","growth inhibition by drug plus 177Lu-lilotomab satetraxetan (RIVA [4]; 10 nM, time (day): 4)","growth inhibition by drug plus 177Lu-lilotomab satetraxetan (RIVA [4]; 10 nM, time (day): 5)","growth inhibition by drug plus 177Lu-lilotomab satetraxetan (RIVA [4]; 10 nM, time (day): 6)","growth inhibition by drug plus 177Lu-lilotomab satetraxetan (RIVA [4]; 100 nM, time (day): 3)","growth inhibition by drug plus 177Lu-lilotomab satetraxetan (RIVA [4]; 100 nM, time (day): 4)","growth inhibition by drug plus 177Lu-lilotomab satetraxetan (RIVA [4]; 100 nM, time (day): 5)","growth inhibition by drug plus 177Lu-lilotomab satetraxetan (RIVA [4]; 100 nM, time (day): 6)"
CNCc1ccc(-c2[nH]c3cc(F)cc4c3c2CCNC4=O)cc1,0.062,0.0535,0.0443,0.155,0.0442,0.0462,0.0516,0.0343,-0.0585,-0.0309,-0.0988,-0.165,-0.0509,-0.0204,-0.0791,-0.0893,0.05,0.0426,0.0882,0.222,0.0393,0.0885,0.124,0.238,,,,,,,,
COc1cc(N2CCC(N3CCN(C)CC3)CC2)ccc1Nc1ncc(Cl)c(Nc2ccccc2S(=O)(=O)C(C)C)n1,0.0279,0.0267,-0.0689,-0.173,0.411,0.377,0.328,0.37,-0.00616,-0.0284,-0.166,-0.627,-0.194,-0.141,-0.341,-0.647,-0.0224,0.0234,0.0221,0.0517,0.226,0.3,0.325,0.525,0.354,0.492,0.509,0.521,0.198,0.273,0.278,0.268
C[C@]12CC[C@@H]3c4ccc(O)cc4CC[C@H]3[C@@H]1CCC2=O [Estrone],0.0961,0.0749,0.0943,-0.00298,0.0954,0.046,0.0242,-0.126,-0.099,-0.0604,-0.112,-0.295,-0.445,-0.269,-0.323,-0.542,0.0282,0.0899,0.127,0.0988,0.0277,0.0438,0.0954,0.209,0.474,0.569,0.585,0.601,0.271,0.43,0.447,0.475
CCN(CC)CCCCNc1ncc2cc(-c3cc(OC)cc(OC)c3)c(NC(=O)NC(C)(C)C)nc2n1,-0.118,-0.118,-0.0732,-0.00128,-0.114,-0.0849,-0.071,0.0716,-0.21,-0.246,-0.227,-0.211,-0.356,-0.38,-0.379,-0.398,-0.0428,0.00417,0.0568,0.152,-0.156,-0.0951,-0.0251,0.158,,,,,,,,
O=C1c2ccccc2C(=O)c2c(NCCc3ccc(O)cc3)ccc(NCCc3ccc(O)cc3)c21,-0.0815,-0.112,-0.157,-0.425,-0.127,-0.129,-0.138,-0.403,-0.237,-0.358,-0.539,-0.808,-0.77,-0.807,-0.893,-1.08,-0.127,-0.0794,-0.054,-0.0701,-0.11,-0.0952,-0.0582,0.044,,,,,,,,
O=C(NC1CCNCC1)c1n[nH]cc1NC(=O)c1c(Cl)cccc1Cl,0.0998,0.0607,0.0482,0.00372,0.953,0.964,0.972,0.975,0.0833,0.0499,0.00549,-0.171,-0.131,-0.1,-0.185,-0.425,0.0507,0.0657,0.0758,0.0972,0.947,0.964,0.971,0.977,0.495,0.577,0.593,0.579,0.503,0.57,0.566,0.533
CC#C[C@]1(O)CC[C@H]2[C@@H]3CCC4=CC(=O)CCC4=C3[C@@H](c3ccc(N(C)C)cc3)C[C@@]21C [Mifepristone (Mifeprex)],-0.0691,-0.0767,-0.047,0.0535,-0.0327,-0.0148,-0.0455,0.0917,-0.296,-0.283,-0.273,-0.268,-0.146,-0.253,-0.254,-0.235,-0.019,0.0308,0.0649,0.159,-0.0642,-0.00915,0.0416,0.233,0.413,0.477,0.486,0.497,0.391,0.438,0.445,0.436
CCCS(=O)(=O)Nc1ccc(F)c(C(=O)c2c[nH]c3ncc(-c4ccc(Cl)cc4)cc23)c1F [Vemurafenib (PLX4032)],0.026,-4.15e-06,-0.0629,-0.147,-0.152,-0.0928,-0.16,-0.291,-0.0219,-0.0744,-0.165,-0.55,-0.231,-0.206,-0.219,-0.345,-0.0121,0.00305,0.0511,0.0873,-0.143,-0.047,-0.0561,0.06,,,,,,,,
Cc1cn(-c2cc(NC(=O)c3ccc(C)c(Nc4nccc(-c5cccnc5)n4)c3)cc(C(F)(F)F)c2)cn1 [Nilotinib (AMN-107)],0.0488,0.0185,-0.0493,-0.187,-0.0166,0.0185,-0.0481,-0.136,-0.0335,-0.0957,-0.159,-0.318,-0.122,-0.118,-0.0918,-0.17,-0.0417,-0.0287,-0.0436,0.0203,-0.141,-0.0418,-0.0875,-0.155,,,,,,,,
CCN(CC)CCOc1ccc(Nc2ncc3cc(-c4c(Cl)cccc4Cl)c(=O)n(C)c3n2)cc1,0.107,0.071,0.00536,-0.00834,0.719,0.785,0.78,0.774,-0.00347,0.00881,-0.0667,-0.267,0.458,0.461,0.386,0.22,0.0115,0.0427,0.0614,0.118,0.958,0.972,0.981,0.984,,,,,,,,
C[S+]([O-])c1ccc(-c2nc(-c3ccc(F)cc3)c(-c3ccncc3)[nH]2)cc1 (stereo unspecified),0.109,0.0691,0.0651,0.00981,0.494,0.396,0.258,0.202,-0.0319,0.0179,-0.0545,-0.284,-0.128,-0.0437,-0.0833,-0.227,0.103,0.123,0.206,0.225,0.441,0.358,0.325,0.374,,,,,,,,
N#CCNC(=O)c1ccc(-c2ccnc(Nc3ccc(N4CCOCC4)cc3)n2)cc1,-0.0265,-0.0512,-0.0373,0.104,-0.161,-0.159,-0.134,0.0156,-0.164,-0.233,-0.267,-0.364,-0.378,-0.377,-0.416,-0.56,-0.0778,-0.021,0.0189,0.13,0.143,0.174,0.206,0.384,,,,,,,,
CC(C)c1onc(-c2c(Cl)cccc2Cl)c1COc1ccc(/C=C/c2cccc(C(=O)O)c2)c(Cl)c1,0.0964,0.0881,0.0536,0.0511,-0.008,0.0242,-0.0241,-0.208,0.157,0.0681,0.0301,-0.185,0.0922,0.0619,0.0293,-0.0245,0.0329,0.0686,0.0726,0.0791,-0.0283,0.0526,0.0247,0.0113,0.473,0.542,0.562,0.583,0.522,0.552,0.554,0.538
COc1ccc(CCN2CCN(CCCc3ccccc3)CC2)cc1OC,0.0269,-0.00972,-0.0184,-0.287,-0.032,-0.091,-0.153,-0.298,-0.0905,-0.186,-0.542,-0.55,-0.612,-0.501,-0.797,-0.809,-0.0743,-0.0209,0.0479,0.0237,0.0208,0.0062,0.0376,0.127,,,,,,,,
Cc1ccc(-c2cc(C(F)(F)F)nn2-c2ccc(S(N)(=O)=O)cc2)cc1 [Celecoxib],-0.0761,-0.0572,-0.00842,0.0336,-0.0323,-0.0104,-0.0383,-0.0538,-0.101,-0.129,-0.153,-0.237,-0.0795,-0.119,-0.157,-0.232,-0.0503,-0.0256,0.0111,0.161,-0.109,-0.0274,0.00456,0.0432,,,,,,,,
Cc1ccc(NC(=O)c2ccc(CN3CCN(C)CC3)cc2)cc1Nc1nccc(-c2cccnc2)n1 [Imatinib (Gleevec)],0.114,0.0795,0.0573,-0.108,-0.0113,-0.0535,-0.0116,-0.0612,-0.0508,-0.0897,-0.292,-0.626,-0.513,-0.311,-0.289,-0.464,-0.0306,0.0247,0.124,0.134,-0.0872,-0.0527,0.073,0.171,0.424,0.545,0.568,0.595,0.301,0.444,0.462,0.483
Cc1cnc(NC(=O)Nc2cc(Br)c(C)cc2OC[C@@H]2CNCCO2)cn1,0.0563,0.0329,0.0344,0.113,0.227,0.217,0.207,0.233,-0.0313,-0.0243,-0.0759,-0.161,0.0523,0.0207,-0.0517,-0.0919,-0.00545,0.00557,0.0372,0.164,0.245,0.335,0.376,0.486,,,,,,,,
